Data reported in paper PMC5540273 (PLoS ONE, 2017).

Assays:
Conditions in all cases: concentration: 1 μM, replicates: in singlicate; n = 1
CSF1R-autoinhibited = test system: CSF1R-autoinhibited
CSF1R = test system: CSF1R
CSK = test system: CSK
CSNK1A1L = test system: CSNK1A1L
CSNK1A1 = test system: CSNK1A1
CSNK1D = test system: CSNK1D
CSNK1E = test system: CSNK1E
CSNK1G1 = test system: CSNK1G1
CSNK1G2 = test system: CSNK1G2
CSNK1G3 = test system: CSNK1G3
CSNK2A1 = test system: CSNK2A1
CSNK2A2 = test system: CSNK2A2
CTK = test system: T1, CTK
T1 construct: gene MATK

DAPK1 = test system: DAPK1
DAPK2 = test system: DAPK2
DAPK3 = test system: DAPK3
DCAMKL1 = test system: T2, DCAMKL1
T2 construct: gene DCLK1

DCAMKL2 = test system: T3, DCAMKL2
T3 construct: gene DCLK2

DCAMKL3 = test system: T4, DCAMKL3
T4 construct: gene DCLK3

DDR1 = test system: DDR1
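Further: KINOMEscan kinase panel screen.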

SMILES	%Inh (CSF1R-autoinhibited) [%]	%Inh (CSF1R) [%]	%Inh (CSK) [%]	%Inh (CSNK1A1L) [%]	%Inh (CSNK1A1) [%]	%Inh (CSNK1D) [%]	%Inh (CSNK1E) [%]	%Inh (CSNK1G1) [%]	%Inh (CSNK1G2) [%]	%Inh (CSNK1G3) [%]	%Inh (CSNK2A1) [%]	%Inh (CSNK2A2) [%]	%Inh (CTK) [%]	%Inh (DAPK1) [%]	%Inh (DAPK2) [%]	%Inh (DAPK3) [%]	%Inh (DCAMKL1) [%]	%Inh (DCAMKL2) [%]	%Inh (DCAMKL3) [%]	%Inh (DDR1) [%]
FC(F)(F)c1ccc(-c2nn3ncccc3c2-c2ccnc(Nc3cccc(C(F)(F)F)c3)n2)cc1 [GW828205]	0	0	0	5	30	24	17	2	3	2	0	0	0	0	0	1	34	0	22	86
CCC(CC)(CC)n1cnc2c(N)ncnc21 [SKF-97620]	35	0	0	1	0	0	5	4	0	0	0	0	0	16	9	12	0	0	0	0
Nc1n[nH]c2nnc(-c3ccccc3)cc12 [SB-517389]	0	18	0	10	0	6	28	7	0	17	0	16	0	28	0	17	11	0	29	9
CCCc1ccc(S(=O)(=O)NC2CCN(c3ccnc(Nc4ccc(OC)cc4)n3)C2)cc1 (centres unmarked) [GSK1379737]	23	10	0	7	0	14	19	0	0	21	0	0	0	0	0	14	7	0	0	15
CCc1nc(-c2cccc(N(C)S(=O)(=O)c3ccccc3)c2)c(-c2ccnc(Nc3ccc(N4CCN(C(C)=O)CC4)nc3)n2)s1 [GSK1645895]	0	17	50	0	0	2	55	20	0	26	18	6	0	21	0	4	10	0	4	44
Fc1ccc(Nc2nccc(-c3c(-c4ccc(Cl)cc4)nn4ncccc34)n2)cc1F [GW829058]	0	14	28	3	32	60	22	0	2	0	0	24	30	1	0	8	25	11	0	87
O=C(c1ccc(-c2cc(-c3c[nH]nc3-c3ccccn3)ccn2)cc1)N1CCCC1 [GW792479]	0	0	17	0	59	49	30	9	9	0	0	0	0	0	33	85	19	10	0	0
Nc1nccc2scc(-c3ccc4c(c3)CCN4C(=O)Cc3cc(F)ccc3F)c12 [GSK2587663]	0	67	0	1	0	14	62	0	0	10	0	7	0	27	2	7	14	8	11	10
Cc1cc(N2CCC(NS(=O)(=O)c3ccc(F)cc3)CC2)nc(Nc2cccc(C#N)c2)n1.O=C(O)C(F)(F)F [GSK1653537]	0	0	0	35	25	27	52	27	5	15	1	11	0	0	0	2	0	0	0	0
O=C(Nc1n[nH]c2nc(-c3ccco3)c(Br)cc12)c1ccc(CN2CCCC2)cc1.O=C(O)[C@H](O)[C@@H](O)C(=O)O [SB-742352]	0	71	0	0	0	0	0	0	0	0	0	29	15	0	0	0	0	0	28	19
Fc1cccc(COc2ccc(Nc3ncnc4nn5ccccc5c34)cc2Cl)c1 [GW689066]	37	0	0	0	0	3	14	0	0	3	0	0	0	0	0	7	0	0	9	0
FC(F)(F)c1ccc(-c2cc(-c3c[nH]nc3-c3ccccn3)ccn2)cc1 [GW599550]	33	0	0	0	0	48	45	10	13	13	0	30	0	9	16	99.2	10	16	0	0
Nc1nc(-c2ccc3c(N)n[nH]c3c2)cc(N2CCC[C@@H](C(=O)Nc3ccccc3)C2)n1.O=C(O)C(F)(F)F.O=C(O)C(F)(F)F [GSK2288359]	0	13	8	0	0	0	15	8	100	25	1	18	0	7	0	0	12	0	0	0
COc1cc2c(Nc3cccc(NC(=O)c4ccccc4)c3)ncnc2cc1OCCCN1CCOCC1 [GSK223810]	0	83	23	63	62	60	54	13	0	18	6	22	0	0	15	28	0	14	16	12
Cn1ccc2ncnc(Nc3ccc(Oc4cccc(Cl)c4)c(Cl)c3)c21	1	17	46	16	14	10	0	6	0	0	0	39	45	18	0	0	43	5	0	0
CSc1nn2c(=O)cc(N3CCOCC3)nc2n1Cc1cccc(Cl)c1Cl [GSK2347225]	0	4	0	32	0	13	87	6	0	33	5	33	0	14	5	24	29	0	3	17

SMILES	%Inh (CSF1R-autoinhibited) [%]	%Inh (CSF1R) [%]	%Inh (CSK) [%]	%Inh (CSNK1A1L) [%]	%Inh (CSNK1A1) [%]	%Inh (CSNK1D) [%]	%Inh (CSNK1E) [%]	%Inh (CSNK1G1) [%]	%Inh (CSNK1G2) [%]	%Inh (CSNK1G3) [%]	%Inh (CSNK2A1) [%]	%Inh (CSNK2A2) [%]	%Inh (CTK) [%]	%Inh (DAPK1) [%]	%Inh (DAPK2) [%]	%Inh (DAPK3) [%]	%Inh (DCAMKL1) [%]	%Inh (DCAMKL2) [%]	%Inh (DCAMKL3) [%]	%Inh (DDR1) [%]
FC(F)(F)c1cc(Nc2nccc(-c3c(-c4ccc(Cl)cc4)nn4ncccc34)n2)ccc1Cl [GW829351]	0	0	0	0	0	81	79	0	0	0	0	11	14	0	0	12	0	0	0	78
Clc1ccc(-c2cc(-c3c[nH]nc3-c3ccccn3)ccn2)cc1 [GW681251]	0	8	0	1	18	42	33	0	0	0	0	21	0	0	0	30	0	0	0	73
O=C(Nc1ccccc1)Nc1ccc(Oc2ccc3nccn3n2)cc1	0	39	0	6	19	1	1	0	0	29	0	0	100	0	1	0	9	10	59	98.6
Cc1cccc(-c2nc(Nc3ccc4[nH]nnc4c3)c3ccccc3n2)n1 [GW867587]	0	0	0	0	0	4	0	0	0	0	80	45	10	0	0	0	0	0	0	0
O=C(CCO)NCCn1ccc2ncnc(Nc3ccc(Oc4cccc(C(F)(F)F)c4)c(Cl)c3)c21	0	0	3	0	0	0	0	0	0	0	0	0	0	11	0	0	39	0	0	0
CSc1ccc(NC2=C(c3ccccc3Cl)C(=O)NC2=O)cc1 [SB-342411]	0	7	7	0	0	2	19	16	0	0	2	10	0	30	16	11	2	0	43	10
CN1c2ccc(-c3ccc(C(=O)NCCO)cc3)cc2-c2[nH]ncc2S1(=O)=O	25	0	9	7	4	5	3	0	0	6	25	47	0	32	36	31	26	12	2	0
Cl.O=S(=O)(c1cccc(F)c1)c1ccc(Nc2ncnc3cc(Br)sc23)cc1Cl [GSK306886]	0	8	30	0	0	36	22	0	0	33	0	37	0	8	0	47	6	0	9	2
Cl.Cl.c1ccc(-c2cc3ccncc3cc2OC2CCNCC2)cc1 [GSK1122999]	5	49	0	23	16	0	41	14	0	27	0	27	0	93.5	66	98.8	19	0	30	9
Nc1nc(-c2ccccn2)c(-c2ccnc3ccccc23)s1 [GW548057]	58	19	3	38	89	83	79	11	0	27	0	17	0	11	13	31	23	11	6	0
Clc1cc(Nc2ncnc3cc[nH]c23)ccc1OCc1ccccn1	0	7	17	1	14	4	4	2	11	0	41	31	56	25	0	0	26	21	6	14
CNc1nccc(-c2c(-c3ccc(F)cc3)ncn2C2CCN(C)CC2)n1 [SB-222903]	0	0	0	38	95.5	94	99.5	0	0	0	0	0	0	0	0	25	19	0	0	65
CC(=O)Nc1n[nH]c2ncc(-c3ccccc3)cc12 [SB-548492]	0	19	3	21	0	0	34	0	0	4	20	25	38	100	1	0	36	15	0	0
COC(=O)c1cccc(NC(=O)NCCNc2ccnc(Nc3ccc(F)cc3)n2)c1 [GSK1379883]	0	14	0	4	0	3	29	0	0	25	0	23	0	0	0	13	88	0	24	0
Clc1cccc(-c2nc(Nc3ccncc3)c3ccccc3n2)c1 [GW873004]	0	0	0	7	29	12	23	3	10	18	0	14	0	0	0	11	13	0	41	79
